Data as given in the supplement of paper PMC11732987, “Enantioselective OTUD7B fragment discovery through chemoproteomics screening and high-throughput optimisation” (Communications Chemistry, 2025).
Values without a mark were called inactive.

How the values were obtained:
Test in all cases: log2 ratio of Biotin-Ahx-Ub-VS probe labelling (fragment/DMSO); higher = less target engagement (more negative = stronger competition), active = hit call of the paper (q ≤ 0.05, log2 ratio ≤ -1)
Conditions in all cases: compound concentration: 200 uM; treatment time: 3 h
[1] = biological target: UniProt O00507
How it was run: (§1)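 Labelled DUBs from HEK293T lysate were NeutrAvidin-enriched, digested with LysC and trypsin, and run by diaPASEF LC-MS/MS. Before that, each 495 µg sample in Tris/CHAPS/IGEPAL buffer with protease inhibitors was treated in triplicate with fragment at 200 µM or vehicle for 3 h, then with Biotin-Ahx-Ub-VS at 0.5 µM final for 1 h. Values are average log2 ratios of fragment over vehicle by unpaired t-test, based on global-median-normalised Spectronaut label-free quantities from proteins with ≥2 unique peptides.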

[2] = biological target: UniProt P51784
How it was run: as §1

[3] = biological target: T1, UniProt Q5T2D3
T1 sequence (whole entry): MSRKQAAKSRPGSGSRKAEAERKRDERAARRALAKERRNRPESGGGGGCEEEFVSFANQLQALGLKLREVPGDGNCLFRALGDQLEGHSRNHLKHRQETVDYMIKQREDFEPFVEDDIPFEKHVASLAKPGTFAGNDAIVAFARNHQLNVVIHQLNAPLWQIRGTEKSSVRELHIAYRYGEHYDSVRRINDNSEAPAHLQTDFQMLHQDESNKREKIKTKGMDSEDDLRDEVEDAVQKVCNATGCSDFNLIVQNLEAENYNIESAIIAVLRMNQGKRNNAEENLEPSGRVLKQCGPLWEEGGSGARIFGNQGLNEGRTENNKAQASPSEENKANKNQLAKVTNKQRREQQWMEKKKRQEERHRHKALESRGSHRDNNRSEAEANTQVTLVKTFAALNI
How it was run: as §1

[4] = biological target: T2, UniProt Q8TE49
T2 sequence (whole entry): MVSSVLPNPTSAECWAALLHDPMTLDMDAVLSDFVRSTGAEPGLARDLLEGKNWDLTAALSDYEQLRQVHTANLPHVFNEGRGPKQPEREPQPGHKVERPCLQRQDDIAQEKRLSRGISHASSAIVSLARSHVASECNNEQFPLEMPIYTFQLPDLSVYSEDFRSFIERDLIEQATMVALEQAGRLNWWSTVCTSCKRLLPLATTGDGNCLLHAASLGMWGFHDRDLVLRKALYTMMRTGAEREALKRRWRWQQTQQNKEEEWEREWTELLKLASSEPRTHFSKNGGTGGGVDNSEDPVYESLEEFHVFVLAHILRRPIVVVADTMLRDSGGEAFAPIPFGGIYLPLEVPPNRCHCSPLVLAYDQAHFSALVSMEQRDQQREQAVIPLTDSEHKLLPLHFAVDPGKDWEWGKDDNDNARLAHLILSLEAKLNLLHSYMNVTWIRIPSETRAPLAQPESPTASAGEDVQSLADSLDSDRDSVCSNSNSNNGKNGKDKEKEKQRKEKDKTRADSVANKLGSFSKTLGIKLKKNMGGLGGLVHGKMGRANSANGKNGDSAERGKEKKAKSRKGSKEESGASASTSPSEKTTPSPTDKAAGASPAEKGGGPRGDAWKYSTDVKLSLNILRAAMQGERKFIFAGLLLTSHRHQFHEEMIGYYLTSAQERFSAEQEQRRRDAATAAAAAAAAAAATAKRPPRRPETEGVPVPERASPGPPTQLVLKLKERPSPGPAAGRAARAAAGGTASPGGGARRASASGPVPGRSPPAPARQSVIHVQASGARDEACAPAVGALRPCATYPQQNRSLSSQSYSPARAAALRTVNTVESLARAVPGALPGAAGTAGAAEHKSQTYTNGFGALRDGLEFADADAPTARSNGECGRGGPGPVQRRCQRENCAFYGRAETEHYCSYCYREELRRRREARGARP
How it was run: as §1

[5] = biological target: T3, UniProt Q9P2H5
T3 sequence (whole entry): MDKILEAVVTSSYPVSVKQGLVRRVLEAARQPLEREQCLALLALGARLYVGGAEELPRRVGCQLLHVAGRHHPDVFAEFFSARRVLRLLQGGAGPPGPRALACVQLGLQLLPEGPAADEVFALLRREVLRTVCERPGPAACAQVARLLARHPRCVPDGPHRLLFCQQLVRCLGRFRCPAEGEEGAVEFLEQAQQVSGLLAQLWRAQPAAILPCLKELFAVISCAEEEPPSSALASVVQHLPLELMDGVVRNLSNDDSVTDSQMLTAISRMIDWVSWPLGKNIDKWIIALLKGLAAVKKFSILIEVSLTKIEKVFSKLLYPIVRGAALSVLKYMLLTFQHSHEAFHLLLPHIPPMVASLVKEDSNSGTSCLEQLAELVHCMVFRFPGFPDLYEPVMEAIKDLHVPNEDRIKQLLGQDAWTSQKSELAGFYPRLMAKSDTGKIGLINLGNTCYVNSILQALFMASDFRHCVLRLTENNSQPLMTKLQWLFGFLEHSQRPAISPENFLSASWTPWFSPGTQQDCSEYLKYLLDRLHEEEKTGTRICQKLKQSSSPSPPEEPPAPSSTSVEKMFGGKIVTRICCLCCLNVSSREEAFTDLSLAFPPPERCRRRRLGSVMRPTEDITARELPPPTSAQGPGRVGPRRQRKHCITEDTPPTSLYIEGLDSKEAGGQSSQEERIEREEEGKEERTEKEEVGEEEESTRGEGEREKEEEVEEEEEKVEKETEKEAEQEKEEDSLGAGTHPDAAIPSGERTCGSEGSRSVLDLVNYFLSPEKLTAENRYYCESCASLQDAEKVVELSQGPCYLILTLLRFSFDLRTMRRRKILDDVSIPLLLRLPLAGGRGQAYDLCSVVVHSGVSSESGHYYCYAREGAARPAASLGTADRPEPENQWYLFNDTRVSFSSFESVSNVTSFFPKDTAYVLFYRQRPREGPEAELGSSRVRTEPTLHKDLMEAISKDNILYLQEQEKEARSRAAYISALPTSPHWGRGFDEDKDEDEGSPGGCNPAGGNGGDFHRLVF
How it was run: as §1

[6] = biological target: T4, UniProt Q9UGI0
T4 sequence (whole entry): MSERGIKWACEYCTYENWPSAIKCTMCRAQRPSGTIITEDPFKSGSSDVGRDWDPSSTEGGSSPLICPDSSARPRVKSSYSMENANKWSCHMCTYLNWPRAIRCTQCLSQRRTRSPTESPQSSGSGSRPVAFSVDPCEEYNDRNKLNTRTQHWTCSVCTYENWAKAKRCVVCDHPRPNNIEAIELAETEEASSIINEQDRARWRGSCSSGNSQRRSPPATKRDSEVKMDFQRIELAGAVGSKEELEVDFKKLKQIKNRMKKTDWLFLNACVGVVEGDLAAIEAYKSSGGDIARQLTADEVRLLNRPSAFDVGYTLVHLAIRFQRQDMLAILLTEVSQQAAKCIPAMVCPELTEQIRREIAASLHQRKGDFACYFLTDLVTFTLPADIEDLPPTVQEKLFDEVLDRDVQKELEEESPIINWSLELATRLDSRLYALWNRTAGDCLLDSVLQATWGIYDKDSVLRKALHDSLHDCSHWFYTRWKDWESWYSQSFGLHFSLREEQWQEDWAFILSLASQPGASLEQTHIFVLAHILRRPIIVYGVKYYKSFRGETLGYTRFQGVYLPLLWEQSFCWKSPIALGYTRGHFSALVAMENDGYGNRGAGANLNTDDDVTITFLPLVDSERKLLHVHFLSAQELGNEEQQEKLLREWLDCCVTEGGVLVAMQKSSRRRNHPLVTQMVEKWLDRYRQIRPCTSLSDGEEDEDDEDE
How it was run: as §1

[7] = biological target: T5, YOD1 (UniProt Q5VVQ6)
T5 sequence (whole entry): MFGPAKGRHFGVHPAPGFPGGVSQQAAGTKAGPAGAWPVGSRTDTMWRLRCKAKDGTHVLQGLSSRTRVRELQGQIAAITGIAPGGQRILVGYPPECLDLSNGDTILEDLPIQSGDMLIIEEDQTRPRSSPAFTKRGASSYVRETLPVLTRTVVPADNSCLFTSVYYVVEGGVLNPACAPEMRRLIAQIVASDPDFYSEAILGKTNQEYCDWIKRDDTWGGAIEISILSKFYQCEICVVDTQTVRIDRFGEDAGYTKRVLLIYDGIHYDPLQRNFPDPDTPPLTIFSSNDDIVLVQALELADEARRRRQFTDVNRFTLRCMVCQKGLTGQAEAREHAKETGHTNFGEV
How it was run: as §1

Sequence of UniProt O00507 (O00507 whole entry, the tested form may be a part): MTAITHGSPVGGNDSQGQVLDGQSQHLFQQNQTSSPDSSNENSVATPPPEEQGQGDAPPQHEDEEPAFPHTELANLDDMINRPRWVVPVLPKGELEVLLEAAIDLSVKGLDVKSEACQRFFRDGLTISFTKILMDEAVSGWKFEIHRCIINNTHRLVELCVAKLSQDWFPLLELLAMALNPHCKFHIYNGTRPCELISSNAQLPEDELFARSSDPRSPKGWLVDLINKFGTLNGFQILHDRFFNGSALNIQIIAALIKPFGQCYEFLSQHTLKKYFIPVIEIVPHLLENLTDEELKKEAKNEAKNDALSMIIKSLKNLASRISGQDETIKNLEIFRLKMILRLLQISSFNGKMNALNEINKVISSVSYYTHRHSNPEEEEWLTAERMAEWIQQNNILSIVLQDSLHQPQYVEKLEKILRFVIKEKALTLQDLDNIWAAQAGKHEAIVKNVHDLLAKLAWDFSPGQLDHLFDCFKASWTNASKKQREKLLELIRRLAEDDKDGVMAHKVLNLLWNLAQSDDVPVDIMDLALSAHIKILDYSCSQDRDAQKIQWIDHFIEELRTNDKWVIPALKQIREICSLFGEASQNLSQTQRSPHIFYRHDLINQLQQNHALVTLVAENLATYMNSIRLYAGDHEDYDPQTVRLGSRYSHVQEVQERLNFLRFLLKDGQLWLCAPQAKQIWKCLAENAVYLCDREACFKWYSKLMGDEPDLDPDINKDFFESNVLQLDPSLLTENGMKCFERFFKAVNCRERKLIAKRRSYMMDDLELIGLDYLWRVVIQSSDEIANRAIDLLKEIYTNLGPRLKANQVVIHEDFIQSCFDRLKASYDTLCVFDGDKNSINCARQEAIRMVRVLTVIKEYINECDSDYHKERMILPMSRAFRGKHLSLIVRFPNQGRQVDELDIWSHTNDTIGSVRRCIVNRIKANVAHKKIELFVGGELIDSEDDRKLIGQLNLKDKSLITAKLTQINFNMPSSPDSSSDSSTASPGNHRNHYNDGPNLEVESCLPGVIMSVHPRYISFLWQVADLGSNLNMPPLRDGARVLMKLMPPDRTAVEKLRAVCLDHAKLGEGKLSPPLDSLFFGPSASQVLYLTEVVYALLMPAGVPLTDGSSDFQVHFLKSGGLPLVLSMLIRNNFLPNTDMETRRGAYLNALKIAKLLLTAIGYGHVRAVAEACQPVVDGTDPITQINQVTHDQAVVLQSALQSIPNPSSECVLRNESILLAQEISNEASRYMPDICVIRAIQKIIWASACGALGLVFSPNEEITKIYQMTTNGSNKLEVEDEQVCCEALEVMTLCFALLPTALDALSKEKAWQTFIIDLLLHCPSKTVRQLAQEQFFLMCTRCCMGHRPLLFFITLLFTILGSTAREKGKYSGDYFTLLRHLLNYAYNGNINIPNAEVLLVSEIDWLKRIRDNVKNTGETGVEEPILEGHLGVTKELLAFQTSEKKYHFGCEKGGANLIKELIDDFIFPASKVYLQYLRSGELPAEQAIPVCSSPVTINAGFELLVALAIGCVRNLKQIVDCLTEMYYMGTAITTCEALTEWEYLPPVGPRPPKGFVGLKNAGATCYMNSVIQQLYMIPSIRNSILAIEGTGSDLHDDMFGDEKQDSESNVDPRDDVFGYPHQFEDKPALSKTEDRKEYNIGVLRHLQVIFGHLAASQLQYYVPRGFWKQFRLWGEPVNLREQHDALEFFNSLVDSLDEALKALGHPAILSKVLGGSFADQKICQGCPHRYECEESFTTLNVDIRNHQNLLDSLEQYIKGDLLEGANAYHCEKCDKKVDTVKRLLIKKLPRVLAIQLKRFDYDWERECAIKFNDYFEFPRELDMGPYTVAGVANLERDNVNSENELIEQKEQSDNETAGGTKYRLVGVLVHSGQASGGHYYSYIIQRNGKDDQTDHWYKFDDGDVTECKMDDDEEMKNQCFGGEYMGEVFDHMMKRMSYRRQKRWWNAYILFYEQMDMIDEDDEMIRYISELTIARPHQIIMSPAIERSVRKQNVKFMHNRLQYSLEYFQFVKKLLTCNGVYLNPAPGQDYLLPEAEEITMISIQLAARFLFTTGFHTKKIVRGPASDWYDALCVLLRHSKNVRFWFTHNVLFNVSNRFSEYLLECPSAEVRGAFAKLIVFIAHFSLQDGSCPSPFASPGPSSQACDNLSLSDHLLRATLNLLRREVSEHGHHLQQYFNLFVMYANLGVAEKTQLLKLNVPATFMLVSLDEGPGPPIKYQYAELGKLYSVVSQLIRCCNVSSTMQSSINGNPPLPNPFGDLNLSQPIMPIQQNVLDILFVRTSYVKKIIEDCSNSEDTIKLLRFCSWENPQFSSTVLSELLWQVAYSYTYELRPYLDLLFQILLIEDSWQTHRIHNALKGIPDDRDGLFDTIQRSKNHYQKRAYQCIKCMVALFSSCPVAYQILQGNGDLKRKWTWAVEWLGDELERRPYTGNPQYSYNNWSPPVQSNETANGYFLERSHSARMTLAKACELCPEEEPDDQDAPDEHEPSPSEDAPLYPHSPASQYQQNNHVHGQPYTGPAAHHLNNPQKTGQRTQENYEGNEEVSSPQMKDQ
Sequence of UniProt P51784 (P51784 whole entry): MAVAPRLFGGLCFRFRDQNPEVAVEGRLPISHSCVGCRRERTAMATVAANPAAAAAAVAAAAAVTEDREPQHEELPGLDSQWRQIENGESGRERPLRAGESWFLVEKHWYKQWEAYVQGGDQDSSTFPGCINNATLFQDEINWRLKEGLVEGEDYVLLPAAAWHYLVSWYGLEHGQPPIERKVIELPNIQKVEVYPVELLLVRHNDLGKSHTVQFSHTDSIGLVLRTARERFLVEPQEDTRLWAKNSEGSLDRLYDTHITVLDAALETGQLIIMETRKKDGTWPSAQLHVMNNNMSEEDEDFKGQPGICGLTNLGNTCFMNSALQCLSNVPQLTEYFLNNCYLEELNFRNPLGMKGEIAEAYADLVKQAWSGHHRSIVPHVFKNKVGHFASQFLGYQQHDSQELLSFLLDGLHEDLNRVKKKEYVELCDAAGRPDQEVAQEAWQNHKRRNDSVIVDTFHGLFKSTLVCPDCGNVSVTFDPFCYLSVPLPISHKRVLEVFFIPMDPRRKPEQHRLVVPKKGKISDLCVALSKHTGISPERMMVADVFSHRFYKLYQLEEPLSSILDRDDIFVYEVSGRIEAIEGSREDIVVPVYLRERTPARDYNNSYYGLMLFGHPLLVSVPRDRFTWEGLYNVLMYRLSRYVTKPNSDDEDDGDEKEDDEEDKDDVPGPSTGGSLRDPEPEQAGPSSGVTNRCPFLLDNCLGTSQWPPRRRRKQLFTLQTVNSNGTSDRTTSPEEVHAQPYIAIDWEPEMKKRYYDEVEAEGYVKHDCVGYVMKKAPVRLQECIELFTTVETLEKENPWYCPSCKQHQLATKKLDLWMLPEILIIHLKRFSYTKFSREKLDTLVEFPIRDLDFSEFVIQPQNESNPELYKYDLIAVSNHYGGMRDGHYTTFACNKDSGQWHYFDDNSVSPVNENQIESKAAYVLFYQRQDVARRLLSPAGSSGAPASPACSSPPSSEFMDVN

O=C(CCl)Nc1cc2c(cc1Cl)OCCO2
log2 ratio of Biotin-Ahx-Ub-VS probe labelling [1]: 0.223
log2 ratio of Biotin-Ahx-Ub-VS probe labelling [2]: 0.121
log2 ratio of Biotin-Ahx-Ub-VS probe labelling [3]: -0.437
log2 ratio of Biotin-Ahx-Ub-VS probe labelling [4]: -0.908
log2 ratio of Biotin-Ahx-Ub-VS probe labelling [5]: -0.253
log2 ratio of Biotin-Ahx-Ub-VS probe labelling [6]: -0.402
log2 ratio of Biotin-Ahx-Ub-VS probe labelling [7]: 0.302

O=C(CCl)Nc1ccc(F)cc1F
log2 ratio of Biotin-Ahx-Ub-VS probe labelling [1]: -0.387
log2 ratio of Biotin-Ahx-Ub-VS probe labelling [2]: 0.0319
log2 ratio of Biotin-Ahx-Ub-VS probe labelling [3]: -0.334
log2 ratio of Biotin-Ahx-Ub-VS probe labelling [4]: -0.55
log2 ratio of Biotin-Ahx-Ub-VS probe labelling [5]: -0.199
log2 ratio of Biotin-Ahx-Ub-VS probe labelling [6]: -0.962
log2 ratio of Biotin-Ahx-Ub-VS probe labelling [7]: -0.107

CCc1c[nH]c(CNC(=O)CCl)n1.Cl
log2 ratio of Biotin-Ahx-Ub-VS probe labelling [1]: -0.772
log2 ratio of Biotin-Ahx-Ub-VS probe labelling [2]: -0.123
log2 ratio of Biotin-Ahx-Ub-VS probe labelling [3]: -0.363
log2 ratio of Biotin-Ahx-Ub-VS probe labelling [4]: -0.324
log2 ratio of Biotin-Ahx-Ub-VS probe labelling [5]: -0.147
log2 ratio of Biotin-Ahx-Ub-VS probe labelling [6]: -0.736
log2 ratio of Biotin-Ahx-Ub-VS probe labelling [7]: -0.491

Cc1conc1C1CN(C(=O)CCl)C1
log2 ratio of Biotin-Ahx-Ub-VS probe labelling [1]: -0.553
log2 ratio of Biotin-Ahx-Ub-VS probe labelling [2]: -0.677
log2 ratio of Biotin-Ahx-Ub-VS probe labelling [3]: -0.923
log2 ratio of Biotin-Ahx-Ub-VS probe labelling [4]: -1.71 (active)
log2 ratio of Biotin-Ahx-Ub-VS probe labelling [5]: -0.584
log2 ratio of Biotin-Ahx-Ub-VS probe labelling [6]: -0.885
log2 ratio of Biotin-Ahx-Ub-VS probe labelling [7]: -1.1 (active)

COc1ccccc1C(C)NC(=O)CCl (centres undefined)
log2 ratio of Biotin-Ahx-Ub-VS probe labelling [1]: -0.445
log2 ratio of Biotin-Ahx-Ub-VS probe labelling [2]: -0.212
log2 ratio of Biotin-Ahx-Ub-VS probe labelling [3]: -0.15
log2 ratio of Biotin-Ahx-Ub-VS probe labelling [4]: -0.696
log2 ratio of Biotin-Ahx-Ub-VS probe labelling [5]: -0.277
log2 ratio of Biotin-Ahx-Ub-VS probe labelling [6]: -0.788
log2 ratio of Biotin-Ahx-Ub-VS probe labelling [7]: -0.23

O=C(CCl)N1CCN(c2nc3ccccc3o2)CC1
log2 ratio of Biotin-Ahx-Ub-VS probe labelling [1]: -0.666
log2 ratio of Biotin-Ahx-Ub-VS probe labelling [2]: -0.255
log2 ratio of Biotin-Ahx-Ub-VS probe labelling [3]: -0.0854
log2 ratio of Biotin-Ahx-Ub-VS probe labelling [4]: -0.515
log2 ratio of Biotin-Ahx-Ub-VS probe labelling [5]: -0.57
log2 ratio of Biotin-Ahx-Ub-VS probe labelling [6]: -0.691
log2 ratio of Biotin-Ahx-Ub-VS probe labelling [7]: -0.434

Cc1c(NC(=O)CCl)c(=O)n(-c2ccccc2)n1C
log2 ratio of Biotin-Ahx-Ub-VS probe labelling [1]: 0.221
log2 ratio of Biotin-Ahx-Ub-VS probe labelling [2]: -0.106
log2 ratio of Biotin-Ahx-Ub-VS probe labelling [3]: -0.105
log2 ratio of Biotin-Ahx-Ub-VS probe labelling [4]: -0.377
log2 ratio of Biotin-Ahx-Ub-VS probe labelling [5]: -0.286
log2 ratio of Biotin-Ahx-Ub-VS probe labelling [6]: 0.0727
log2 ratio of Biotin-Ahx-Ub-VS probe labelling [7]: -0.128
